A short description of experiment [1]: qHTS assay to identify small molecule antagonists of the glucocorticoid receptor (GR) signaling pathway - cell viability counter screen (AID 720693). Note: nearly all actives have a fitted effect of over 55% in size. Note: potency is the fitted concentration of half-maximal effect. Particulars: GR-bla HeLa viability, CellTiter-Glo luminescence, 18 h, with 5 nM dexamethasone present; series mostly up to 58.5 µM. For orientation: qHTS replaces the single test concentration by a dilution series.

Experiment [2] is described as follows: qHTS assay for identifying genotoxic compounds that show differential cytotoxicity against isogenic chicken DT40 cell lines with known DNA damage response pathways - wild type cell line (AID 743012). Note: nearly all actives have a fitted effect of over 60% in size. Note: potency is the fitted concentration of half-maximal effect. The following applies: DT40 wild type chicken cells viability, CellTiter-Glo, 40 h; series mostly up to 68.4 µM. Summed up:
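Quantitative HTS on parental DT40 cells: 40 h compound treatment at 37 C/5% CO2, with viability then determined by CellTiter-Glo luminescence. Values serve as the DNA repair-proficient reference for differential cytotoxicity.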

Experiment [3] in a line: qHTS assay for identifying genotoxic compounds that show differential cytotoxicity against isogenic chicken DT40 cell lines with known DNA damage response pathways - Rev3 mutant cell line (AID 743014). Note: nearly all actives have a fitted effect of over 55% in size. Note: potency is the fitted concentration of half-maximal effect. The following applies: chicken DT40 Rev3-/- viability, CellTiter-Glo, 40 h; series mostly up to 68.4 µM.
Experiment [4] can be described thus: qHTS assay for identifying genotoxic compounds that show differential cytotoxicity against isogenic chicken DT40 cell lines with known DNA damage response pathways - Rad54/Ku70 mutant cell line (AID 743015). Note: nearly all actives have a fitted effect of over 60% in size. Note: potency is the fitted concentration of half-maximal effect. Particulars: DT40 Rad54/Ku70 mutant viability, CellTiter-Glo, 40 h; series mostly up to 66.8 µM.
Experiment [5] can be described thus: qHTS assay to identify small molecule antagonists of the androgen receptor (AR) signaling pathway - cell viability counter screen (AID 743033; note: nearly all actives have a fitted effect of over 45% in size; note: potency is the fitted concentration of half-maximal effect). The following applies: AR-bla HEK293 viability, CellTiter-Glo luminescence, 16 h; series mostly up to 58.5 µM.
The nature of experiment [6]: qHTS assay to identify small molecule antagonists of the thyroid receptor (TR) signaling pathway - cell viability counter screen (AID 743064). Note: nearly all actives have a fitted effect of over 50% in size. Note: potency is the fitted concentration of half-maximal effect. Particulars: GH3.TRE-Luc viability, CellTiter-Fluor, 24 h; series mostly up to 70.3 µM. In a few lines: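 In rat pituitary GH3.TRE-Luc reporter cells co-exposed to compound and 1 nM T3 for 23.5 h, cytotoxicity was assessed with CellTiter-Fluor in the same wells, read by fluorescence.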

Experiment [7] can be described thus: qHTS assay to identify small molecule antagonists of the thyroid receptor (TR) signaling pathway (AID 743065). Note: nearly all actives have a fitted effect of over 55% in size. Note: potency is the fitted concentration of half-maximal effect. The following applies: GH3.TRE-Luc, T3-stimulated luciferase inhibition, 23.5 h; series mostly up to 70.3 µM. In a few lines: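 GH3.TRE-Luc rat pituitary cells carrying two TR response elements driving luciferase were plated for 4 h, given compound plus 1 nM T3 (final), and incubated 23.5 h at 37 C. ONE-Glo luminescence measured reporter inhibition; CellTiter-Fluor fluorescence tracked cytotoxicity.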

Experiment [8] has as its system thyroid hormone receptor (rat, GH3 cells). As to the kind of experiment: qHTS assay to identify small molecule agonists of the thyroid receptor (TR) signaling pathway (AID 743066; calls by dose curve; note: % is set by controls: 0 for no effect and ±100 for the full control effect). The following applies: GH3.TRE-Luc cells, TR agonist luciferase, 24 h; series mostly up to 83.9 µM.
The nature of experiment [9]: qHTS assay to identify small molecule antagonists of the estrogen receptor alpha (ER-alpha) signaling pathway - cell viability counter screen (AID 743074; calls by dose curve;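 note: HEK293 cells carrying ER-alpha-UAS-bla reporter stimulated with 17beta-estradiol; nearly all actives have a fitted effect of over 45% in size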; note: potency is the fitted concentration of half-maximal effect). Particulars: ERalpha-bla HEK293 viability, CellTiter-Glo luminescence, 18 h; series mostly up to 69.4 µM.
A short description of experiment [10]: qHTS assay to identify small molecule antagonists of the estrogen receptor alpha (ER-alpha) signaling pathway using the BG1 cell line - cell viability counter screen (AID 743081).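 Note: compound given together with 17beta-estradiol as the ER stimulus; nearly all actives have a fitted effect of over 45% in size.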 Note: potency is the fitted concentration of half-maximal effect. The following applies: BG1Luc4E2 viability, CellTiter-Fluor, 22 h; series mostly up to 70.3 µM.
The next experiment concerns the target Aromatase (Homo sapiens) (UniProt P11511). As to the kind of experiment: qHTS assay to identify aromatase inhibitors (AID 743083). Note: nearly all actives have a fitted effect of over 55% in size. Note: potency is the fitted concentration of half-maximal effect. Particulars: MCF-7 aro ERE, testosterone-driven ERE luciferase, 24 h; series mostly up to 70.3 µM.
The nature of experiment [11]: qHTS assay to identify small molecule antagonists of the androgen receptor (AR) signaling pathway using the MDA cell line - cell viability counter screen (AID 743041; note: % is set by controls: 0 for no effect and ±100 for the full control effect; nearly all actives have a fitted effect of over 45% in size). The following applies: MDA-kb2 viability, CellTiter-Fluor, 16 h, cells co-treated with R1881 androgen agonist; series mostly up to 70.3 µM. In a few lines: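 Viability counter screen run alongside the AR antagonist reporter: cells seeded 5 h before compound, R1881 added, 16 h incubation at 37C without CO2, fluorescent CellTiter-Fluor signal quantified.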

The nature of experiment [12]: qHTS assay to identify small molecule antagonists of the estrogen receptor alpha (ER-alpha) signaling pathway using the BG1 cell line (AID 743080; calls by dose curve;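 note: BG1 cells stimulated with 17beta-estradiol alongside compound; potency is the fitted concentration of half-maximal effect; nearly all actives have a fitted effect of over 25% in size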). The following applies: BG1Luc4E2 ERE-luciferase antagonist mode, luminescence; series mostly up to 70.3 µM. In a few lines: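 Seeding, 24 h rest, compound transfer from DMSO, 17beta-estradiol addition, 21.5 h incubation, CellTiter-Fluor (30 min, 37 C), then ONE-Glo (30 min, room temperature): this sequence was run on BG1-Luc-4E2 reporter cells.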

Experiment [13] has as its target Estrogen receptor (Homo sapiens) (UniProt P03372). The experiment can be described thus: qHTS assay to identify small molecule antagonists of the estrogen receptor alpha (ER-alpha) signaling pathway (AID 743069; active = well fitted curve in the direction sought with a large enough effect in the signal ratio in the repeat runs, not every such curve was filed as active; inconclusive = weak or mixed curves, or effect the other way; inactive = no such curve, though single readings can be large or run the other way; the % refers to the signal ratio; note: potency is the fitted concentration of half-maximal effect). The following applies: HEK293 ER-alpha-UAS-bla, beta-lactamase ratio, antagonist mode; series mostly up to 69.4 µM. Summed up: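 Estradiol-stimulated ER-alpha-UAS-bla HEK293 cells, 18 hr compound exposure at 37C. LiveBLAzer B/G substrate, 2 hr RT, fluorescence read.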

Experiment [14] has the same target. The experiment can be described thus: qHTS assay to identify small molecule agonists of the estrogen receptor alpha (ER-alpha) signaling pathway (AID 743075; calls by dose curve;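 note: HEK293 GripTite cells with ER-alpha and UAS-driven beta-lactamase reporter; % is set by controls: 0 for no effect and ±100 for the full control effect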). Particulars: HEK293 ER-alpha-UAS-bla, beta-lactamase FRET ratio, 18 h; activation: at 70.1 µM (top of the series).
Experiment [15] has the same target. As to the kind of experiment: qHTS assay to identify small molecule agonists of the estrogen receptor alpha (ER-alpha) signaling pathway using the BG1 cell line (AID 743079). Note: % is set by controls: 0 for no effect and ±100 for the full control effect; nearly all actives have a fitted effect of over 20% in size. The following applies: BG1Luc4E2 cells, ERE-luciferase agonist, 22 h; at 70.3 µM (top of the series).

Structures are written as SMILES. Values joined by “and” are separate entries in the source; they are usually repeats but may differ in a detail not shown here. Equal values may be shown once. Where a structure was tested more than once in an assay, its records may differ in their call. Active and inactive are the calls of the source. Unless noted, calls come from the whole dose curve; as a rule, active = well fitted curve in the direction sought with a large enough effect in the repeat runs; inconclusive = weak or mixed curves; inactive = no such curve, though single readings can be large; an effect the other way counts as inactive or inconclusive.

Chain of Estrogen receptor (Homo sapiens) (P03372 whole entry, looked up): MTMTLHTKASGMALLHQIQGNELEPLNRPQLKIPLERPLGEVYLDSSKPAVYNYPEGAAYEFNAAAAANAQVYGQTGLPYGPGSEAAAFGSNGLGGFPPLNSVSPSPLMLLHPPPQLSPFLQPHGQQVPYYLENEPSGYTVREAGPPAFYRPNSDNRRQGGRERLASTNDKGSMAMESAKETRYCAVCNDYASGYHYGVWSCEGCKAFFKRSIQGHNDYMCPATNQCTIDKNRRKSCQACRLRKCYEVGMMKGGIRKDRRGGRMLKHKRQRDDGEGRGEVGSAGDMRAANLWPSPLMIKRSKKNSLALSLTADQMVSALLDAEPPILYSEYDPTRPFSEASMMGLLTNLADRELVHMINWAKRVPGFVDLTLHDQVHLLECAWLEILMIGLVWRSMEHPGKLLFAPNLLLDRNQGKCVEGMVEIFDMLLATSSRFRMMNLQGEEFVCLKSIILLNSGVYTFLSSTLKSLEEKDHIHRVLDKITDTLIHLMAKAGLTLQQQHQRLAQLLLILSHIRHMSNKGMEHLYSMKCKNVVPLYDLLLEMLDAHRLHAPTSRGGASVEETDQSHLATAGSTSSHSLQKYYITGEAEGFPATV
Chain of Aromatase (Homo sapiens) (P11511 whole entry, looked up): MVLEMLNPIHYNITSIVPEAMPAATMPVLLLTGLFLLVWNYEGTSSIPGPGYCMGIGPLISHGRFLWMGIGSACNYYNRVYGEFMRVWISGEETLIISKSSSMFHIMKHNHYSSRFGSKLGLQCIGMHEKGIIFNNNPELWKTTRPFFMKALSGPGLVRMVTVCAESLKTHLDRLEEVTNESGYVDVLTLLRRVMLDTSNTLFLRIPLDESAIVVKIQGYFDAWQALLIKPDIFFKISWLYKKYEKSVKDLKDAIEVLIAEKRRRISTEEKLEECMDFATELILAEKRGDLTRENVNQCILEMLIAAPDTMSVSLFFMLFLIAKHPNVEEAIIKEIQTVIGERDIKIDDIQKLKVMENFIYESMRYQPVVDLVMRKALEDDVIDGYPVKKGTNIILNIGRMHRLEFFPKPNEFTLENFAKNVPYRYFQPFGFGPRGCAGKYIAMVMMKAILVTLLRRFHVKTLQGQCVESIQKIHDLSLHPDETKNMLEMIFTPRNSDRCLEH

As for `CC1=C(/C=C/C(C)=C/C=C/C(C)=C/C=O)C(C)(C)CCC1`, the Potency is 24.4 µM (active) in experiment [1]; 13.6 µM (active) in [2]; 9.63 µM (active) in experiment [3]; 12.1 µM (active) in experiment [4]; 21.8 µM (active) in experiment [5]; 7.65 µM (active) in experiment [6]. Besides, the Potency in experiment [7] is 8.58 µM (active); in experiment [9], 54.6 µM (active); in experiment [10], 60.8 µM (active); with Aromatase (Homo sapiens), 15.3 µM (active). In [8], the Potency result is “inactive”.

As to `COc1cc(/C=C/C(=O)O[C@H]2CC[C@]34C[C@]35CC[C@]3(C)[C@@H]([C@H](C)CCC=C(C)C)CC[C@@]3(C)[C@@H]5CC[C@H]4C2(C)C)ccc1O`, the Potency result in [1], in [2], in experiment [3], in experiment [4], in [5] and in experiment [6] was “inactive” in each case. The Potency entry (in [7]; in [8]; in [10]; in the experiment with Aromatase (Homo sapiens)) was “inactive” each time.

For `O=C(N/N=C/c1ccccc1O)c1ccncc1`, the Potency entry in experiment [1], in experiment [11], in experiment [9] and in experiment [10] was “inactive” throughout. Further, the Potency in experiment [2] was 4.22 µM (active); in experiment [3] it was 2.98 µM (active); in experiment [4], 5.96 µM (active); in experiment [7] it was 29.8 µM (active); in experiment [12], 18.8 µM (active); with Aromatase (Homo sapiens) it was 5.96 µM (active).

With `O=c1c(-c2ccccc2)c1-c1ccccc1`, the Potency result in experiment [1], in [9], in experiment [14] and in experiment [10] was “inactive” in each case. Moreover, the Potency is 3.76 µM (active) in experiment [2]; 4.73 µM (active) in experiment [3]; 4.73 µM (active) in experiment [4]; 21.3 µM (active) in [5]; 5.96 µM (active) in experiment [6]; 5.31 µM (active) in [7]. The Potency in experiment [13] is 26.8 µM [inconclusive] (active); in the experiment with Aromatase (Homo sapiens), 29.8 µM (active). In [15], the activation is -33.7% (inactive).

Take `Oc1ccc2cc(SSc3ccc4cc(O)ccc4c3)ccc2c1`: the Potency entry in [1], in experiment [11], in experiment [8], in [9] and in [10] was “inactive” throughout. Besides, the Potency in experiment [2] is 24.3 µM (active); in experiment [3] it was 19.4 µM (active) and 21.7 µM (active); in [4], 24.4 µM (active) and 27.3 µM (active); in experiment [6] it was “inactive and 61.1 µM (active)”.

Take `COC(=O)C1=C(C)NC(C)=C(C(=O)OCC(C)C)C1c1ccccc1[N+](=O)[O-]` (stereo unspecified): the Potency result in experiment [1], in experiment [8], in [9], in [14] and in experiment [10] was “inactive” throughout. In addition, the Potency in [2] is 5.31 µM (active) and 3.86 µM (active); in [3], 10.6 µM (active) and 4.33 µM (active); in experiment [4], 8.41 µM (active) and 5.45 µM (active); in experiment [5], 43.6 µM (active); in experiment [6], 33.5 µM (active) and 68.6 µM (active); in experiment [7], 29.8 µM (active) and 54.5 µM (active). Moreover, the Potency in [13] was 54.9 µM [inconclusive] (active); in the experiment with Aromatase (Homo sapiens), 33.5 µM (active) and 61.1 µM (active).

For the origin of these results see PubChem BioAssay (Tox21).
